# Assay outcomes: PubChem BioAssay, National Center for Advancing Translational Sciences (NCATS)
# Bst PK mod = pyruvate kinase (B. stearothermophilus) modulation; 51,000 compounds, 1.2% hits; purified pyruvate kinase, luminescence ATP production; ribose 5-phosphate activator present at AC10; AID 361; Potency, µM; in the data active means potency below about 11 µM; inconclusive means mostly about 12 µM to 25 µM;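 the screen sought inhibitors and activators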;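 further: scaled between full activation by ribose 5 phosphate and full inhibition by luteolin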
# GBA activity = human lysosomal glucosylceramidase modulation; AID 360; Potency, µM; purified enzyme, resorufin glucoside fluorescence (screen aimed at inhibitors), 20 min; P04062; 48,000 compounds, 1.1% hits; in the data active means potency below about 15 µM; inconclusive means mostly about 16 µM to 33 µM;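 further: the screen sought inhibitors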
#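 Compounds titrated against 0.2 nM normal enzyme, 30 uM resorufin beta-D-glucopyranoside substrate, citrate/phosphate buffer with taurocholate and tween-20, pH 5.9. Reaction ran 20 min at room temperature; fluorescence (Ex 548/Em 600) gave AC50.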
# Luciferase inh = inhibitors of firefly luciferase | purified firefly luciferase, luminescence, 8 min | Potency, µM (highest dose often 57.1 µM), for the others: at the highest dose activity change, negative = inhibition, hits mostly inhibitors | 72,000 compounds, 2.2% hits | P08659; active means well fitted inhibition curve with a large enough effect; inconclusive means small, poorly fitted or top-dose-only effect; further: on the % scale 0 is the no-effect control and ±100 the full control effect; nearly all actives have a fitted effect of over 40% in size
# Target sequence (P08659 whole entry, looked up): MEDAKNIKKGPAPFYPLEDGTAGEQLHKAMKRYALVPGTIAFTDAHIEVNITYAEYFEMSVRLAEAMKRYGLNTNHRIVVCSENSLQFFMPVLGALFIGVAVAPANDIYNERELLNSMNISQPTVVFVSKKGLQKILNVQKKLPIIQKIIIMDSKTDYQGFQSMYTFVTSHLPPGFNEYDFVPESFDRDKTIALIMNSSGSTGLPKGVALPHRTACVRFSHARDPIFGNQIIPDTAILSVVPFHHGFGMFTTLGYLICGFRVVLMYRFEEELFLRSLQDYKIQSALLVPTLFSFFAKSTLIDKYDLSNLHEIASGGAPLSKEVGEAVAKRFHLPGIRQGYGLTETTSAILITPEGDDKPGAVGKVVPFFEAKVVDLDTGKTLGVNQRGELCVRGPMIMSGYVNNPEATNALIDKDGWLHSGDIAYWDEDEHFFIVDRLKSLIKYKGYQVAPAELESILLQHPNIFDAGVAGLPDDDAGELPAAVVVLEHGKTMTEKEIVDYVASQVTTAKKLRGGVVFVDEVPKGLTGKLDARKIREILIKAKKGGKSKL
#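 Titration-based qHTS; buffer 50 mM imidazole pH 7.2, 50 mM KCl, 7 mM MgCl2, 10 uM ATP, 0.01% Tween 20, 0.05% BSA; luciferase/luciferin detector mix added after compound; 8 min, ambient; luminescence.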
# * = called active by the depositor; i = inactive; ? = inconclusive; / = no result shown; [ ] = dose if it differs, or a comment. In the library only some 3.4% were active in any assay of this set; here they are far more common. Potency means the concentration at half of the fitted maximal effect.
SMILES,Bst PK mod,GBA activity,Luciferase inh
COc1ccc(-n2nc3cc(C)c(NC(=O)CC(C)C)cc3n2)cc1,/,/,0%
CC(=O)Cc1nsc(NC(=O)c2ccccc2)n1,>57,>77,-5%
CC(C)CN1CCCC2(CCN(C(=O)c3cccc(F)c3)CC2)C1,/,/,3%[11.4 µM]
CN(C)c1ncc2nc(-c3ccc(F)cc3)c(=O)n(CCC#N)c2n1,/,/,0%[11.4 µM]
O=C(Nc1ccc(OC(=O)c2ccncc2)cc1)c1ccncc1,>11,1.9*,1%
CCOC(=O)CCN1C(=O)[C@H]2[C@H]3[C@H](O)[C@H](O)C/C(=N/NC(=O)OCc4ccccc4)[C@H]3CC[C@@H]2C1=O,/,/,2%[11.4 µM]
CN(C)Cc1c[nH]c2nc[nH]c(=O)c12,/,/,1%[11.4 µM]
CO[C@@H]1COC(=O)[C@H](C)NC(=O)[C@@H](C)COC(=O)CCC[C@H]1C,/,/,3%[11.4 µM]
O=C(O)[C@@H]1CCCN1Cc1ccc2c(c1)OCO2,/,/,0%[11.4 µM]
c1cc2c(cc1Nc1nc(-c3ccc4c(c3)OCO4)cs1)OCCO2,?,>77,13µM*
Cc1ccc(C(=O)Nc2ccc(Cl)cn2)cc1,9.1*,>77,6.3µM*
O=C(O)c1cc(-c2ccc3cc4c(cc3c2)OCO4)nc2ccccc12,/,/,2.5µM*
O=C(CC(SCCO)c1ccc(F)cc1)c1ccco1 (configuration not stated),>57,>77,-3%
CCCC[C@H](CC)CN1CN(C[C@@H](CC)CCCC)CC(C)(N)C1,/,/,2%[25.5 µM]
Cc1ccc(-n2c(C)cc(C(=O)COC(=O)c3c(C)noc3C)c2C)cc1,i,>77,25µM*
Nc1ccccc1C(=O)Nc1cccc(C(=O)O)c1,/,>77,25µM*
COc1cc(/C=C\C(=O)N2CCC=CC2=O)cc(OC)c1OC,/,/,3%[25.5 µM]
Cc1noc(C)c1C(=O)N1CCC2(CCCN(c3ncccn3)C2)CC1,/,/,0%[11.4 µM]
O=C(Oc1ccccc1)N1CCC[C@@]2(CCN(c3ccccc3)C2)C1,/,/,0%[11.4 µM]
COC(=O)c1cc(-c2ccc3c(c2)OCO3)nc2ccccc12,/,/,-17%
Cc1nnc(NC(=O)C2(c3ccccc3)CCOCC2)s1,>57,>77,-1%
Cc1ccnc(NS(=O)(=O)c2ccc(N=[N+]=[N-])cc2)n1,/,/,2%[11.4 µM]
CC(=O)Nc1ccc(NC(=O)Cn2cnc3c(cnn3C(C)(C)C)c2=O)cc1,>57,>77,0%
CS(=O)(=O)NC1CCN(Cc2ccccc2)CC1,>57,>77,0%
COC(=O)CCn1nnc(-c2ccc(C(C)C)cc2)n1,>57,>77,13µM*
SMILES,Bst PK mod,GBA activity,Luciferase inh
CC(C)NC(=O)N1CC[C@@]2(CCCN(C(=O)c3csnn3)C2)C1,/,/,2%[11.4 µM]
COc1ccccc1Nc1nc(N)nc(CSCCO)n1,/,>77,-22%
CCc1ccc(NC(=O)C2CCN(S(C)(=O)=O)CC2)cc1,>57,?,1%
Nc1nc(SCC(=O)c2ccc(Br)cc2)c2[nH]cnc2n1,/,/,3%[11.4 µM]
COCCNc1ccnc(-c2ccccc2CN(C)C)n1,/,/,3%[2.29 µM]
c1nnc(NC2=NCCCCC2)s1,>57,>77,-39%
Cc1ccc(N(C(=O)Cn2nnc(-c3ccc(C)o3)n2)C(C(=O)NC2CCCC2)c2ccco2)cc1 (configuration not stated),>57,>77,-1%
C/C(CCN1CCc2nc(-c3ccccc3)c(-c3ccccc3)cc2C1)=N\OC[C@@H](O)COCc1ccco1,/,/,2%[11.4 µM]
O=C(Cn1c(=O)[nH]n(-c2ccccc2)c1=O)N1CCCc2ccccc21,>57,9*,0%
COc1ccc(CNc2nc(-c3cccnc3)nn2C(=O)c2ccco2)cc1,>57,11*,1%
FC(F)(F)c1cc(CN2CCCC3(CCNCC3)C2)cc(C(F)(F)F)c1,/,/,1%[11.4 µM]
O=C(COc1cccc2cccnc12)Nc1nccs1,>57,>77,16µM*
COc1ccc(N2CCN(Cc3cc(=O)oc4ccc(Cl)cc34)CC2)cc1,>57,>77,2%
COc1ccccc1C(=O)Nc1ccc2c(c1)nc1n2CCSC1,5.6*,?,5µM*
COc1ccccc1N1CCN(c2nc(-c3ccccc3)cc(C(F)(F)F)n2)CC1,>57,>77,0%
COc1ccc(NC(=O)N2CCCC3(CCN(C(C)=O)CC3)C2)cc1,/,/,1%[11.4 µM]
CN(Cc1ccco1)c1ncnc2ccc(-c3ccccc3C#N)cc12,/,/,1%[2.29 µM]
NC1=NC(c2cn(-c3ccccc3)nc2-c2cccs2)n2c(nc3ccccc32)N1 (configuration not stated),>57,12*,0%
O=C1[C@H]2[C@H]3[C@H](O)[C@H](O)C/C(=N/OCc4ccccc4)[C@H]3CC[C@@H]2C(=O)N1C1CCCCC1,/,/,-1%[11.4 µM]
CC(C)(C)NC(=O)Nc1ccc2nccnc2c1,/,/,16µM*
Cc1noc(C)c1C(=O)N1CCC2(CCN(Cc3ccc(C#N)cc3)CC2)CC1,/,/,1%[11.4 µM]
N#Cc1cccc(-c2nc3cnc(Oc4cccc(Cl)c4)nc3n(C3CC3)c2=O)c1,/,/,0%[11.4 µM]
N[C@H](Cn1ccc(=O)n(Cc2ccccc2C(=O)O)c1=O)C(=O)O,/,/,2%
